# PubChem BioAssay (NCI)
# This is part of a sample that, as a whole, favours compounds with a hit. Of some 79,000 tested, about 15% had one in any assay. Values without a mark were called inactive. Calls of active or inactive are those of the source. No stated cut-off is given here; in the data, active means growth inhibition above about 70%; inactive means the rest.
# Experiments:
# [1] = NCI Yeast Anticancer Drug Screen. Data for the rad50 strain (AID 155);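 further: 0% = growth of vehicle-only cultures of the same strain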; details: S. cerevisiae rad50 strain growth inhibition, hits give high values
# Method in brief: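 DNA repair mutant yeast, compound exposure, growth read-out; inhibition is taken relative to vehicle.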
# [2] = NCI Yeast Anticancer Drug Screen. Data for the mec2-1 strain (AID 157); details: S. cerevisiae mec2-1 strain, hits give high values
# Method in brief: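 Using mec2-1 yeast: add compound, measure growth, express inhibition versus vehicle-treated cultures.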
# [3] = NCI Yeast Anticancer Drug Screen. Data for the sgs1 mgt1 strain (AID 161);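 further: 0% = growth of cultures given vehicle only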; details: S. cerevisiae sgs1 mgt1 strain, hits give high values
# Method in brief: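 Percent growth inhibition was derived by comparing compound-exposed mutant yeast with vehicle-exposed cultures. The strain carries alterations in DNA damage repair.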
# [4] = NCI Yeast Anticancer Drug Screen. Data for the cln2 rad14 strain (AID 165);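 further: 0% = growth equal to vehicle treated cultures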; details: S. cerevisiae cln2 rad14 strain, hits give high values
# Method in brief: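 Yeast strain cln2 rad14, bearing defects in cell cycle control and DNA repair, serves as the test system; values reflect growth inhibition compared with vehicle.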
# [5] = NCI Yeast Anticancer Drug Screen. Data for the bub3 strain (AID 167); details: S. cerevisiae bub3 mutant strain, hits give high values
# Method in brief: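 In this screen, a yeast mutant lacking normal mitotic checkpoint function is challenged with compound. Relative growth versus vehicle gives the inhibition value.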
# [6] = NCI Yeast Anticancer Drug Screen. Data for the mlh1 rad18 strain (AID 175); details: S. cerevisiae mlh1 rad18 strain growth inhibition, hits give high values
# Method in brief: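 Steps: expose repair-defective yeast to compound; measure growth; express inhibition against vehicle-treated controls.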
# [7] = at 5.0 µM (retest, dose inferred, filed as 0.5)
# [8] = at 50.0 µM (retest, dose inferred, filed as 5.0)
Structure (SMILES),"growth inhibition [1, 7]","growth inhibition [1, 8]",growth inhibition ([1]; at 50.0 µM),"growth inhibition [2, 7]","growth inhibition [2, 8]",growth inhibition ([2]; at 50.0 µM),"growth inhibition [3, 7]","growth inhibition [3, 8]",growth inhibition ([3]; at 50.0 µM),"growth inhibition [4, 7]","growth inhibition [4, 8]",growth inhibition ([4]; at 50.0 µM),"growth inhibition [5, 7]","growth inhibition [5, 8]",growth inhibition ([5]; at 50.0 µM),"growth inhibition [6, 7]","growth inhibition [6, 8]",growth inhibition ([6]; at 50.0 µM)
CSC(C=P(c1ccccc1)(c1ccccc1)c1ccccc1)=Nc1ccccc1,58%,98% (active),96.8% (active),22%,96% (active),99% (active),23%,98% (active),95.5% (active),3%,97% (active),98.3% (active),16%,97% (active),98.2% (active),15%,97% (active),95.7% (active)
O=[N+]([O-])c1ccccc1NCCO,1%,-2%,-10.2%,3%,0%,-5.65%,-2%,-12%,-0.15%,2%,4%,28.8%,3%,2%,-14.2%,2%,3%,-24.9%
Clc1cc(Cl)c2c(c1)nc(Cl)c1cc(Cl)ccc12,-13%,1%,97% (active),-13%,7%,99% (active),-5%,1%,97.6% (active),-1%,2%,98.5% (active),-5%,1%,98.7% (active),-14%,-20%,98.6% (active)
C=CCN1CCC(OC(=O)C(O)(C#CC)C2CCCC2)CC1 (configuration not stated),40%,72% (active),68.9%,31%,62%,50.9%,40%,71% (active),71.9% (active),35%,76% (active),58.6%,21%,78% (active),61.8%,17%,66%,64%
CC(O)(c1ccccc1)c1ccccc1S(=O)(=O)Nc1ccccc1 (configuration not stated),-7%,99% (active),99.2% (active),6%,91% (active),98.8% (active),-4%,99% (active),98.5% (active),12%,33%,98.5% (active),-5%,46%,98.9% (active),-2%,98% (active),98.4% (active)
c1ccc2c(c1)Nc1ccc3ccccc3c1S2,3%,-1%,47.8%,-50%,3%,15.2%,-1%,13%,41.5%,4%,-12%,-39.9%,30%,3%,48.6%,3%,13%,66.5%
Cc1c(O)ccc2c1OCC(c1ccc(Cl)cc1)C2 (configuration not stated),-19%,72% (active),87.9% (active),0%,13%,70.2% (active),-7%,21%,72.8% (active),10%,39%,78.5% (active),32%,85% (active),92.9% (active),-10%,43%,94.2% (active)
Clc1sc2ccccc2c1Cl,2%,-18%,22.2%,-5%,-3%,-11.9%,2%,1%,25.2%,4%,-4%,36.6%,-79%,0%,-7.55%,-1%,-2%,14.6%
Cc1cc2c(cc1S(=O)(=O)O)C1C(C3C2C2(Cl)C(Cl)=C(Cl)C3(Cl)C2(Cl)Cl)C2(Cl)C(Cl)=C(Cl)C1(Cl)C2(Cl)Cl (configuration not stated),1%,69%,82.4% (active),-14%,72% (active),74.4% (active),27%,87% (active),86.8% (active),33%,84% (active),60.7%,-15%,82% (active),70.8% (active),-20%,87% (active),79.2% (active)
CC(C)c1ccc2c(c1)CCC1C(C)(CNC(=O)S)CCCC21C.[Zn+2] (configuration not stated),9%,13%,-8.15%,8%,30%,46.8%,5%,40%,-10.6%,10%,4%,38.5%,6%,35%,2%,5%,29%,-10.6%
O=c1ncccn1[C@@H]1O[C@H](CO)[C@H](O)C1O (some centres not stated),21%,22%,64.3%,13%,12%,28.4%,15%,12%,4.15%,10%,12%,10.8%,23%,10%,-5.75%,7%,31%,-9.3%
Cc1cc(=Nc2ccc3c(c2)c(N)cc(C)[n+]3C)nc(N)n1C,84% (active),88% (active),97.1% (active),78% (active),95% (active),92.5% (active),78% (active),61%,95.2% (active),83% (active),85% (active),91.9% (active),75% (active),87% (active),89.1% (active),83% (active),90% (active),97.5% (active)
CC(C)CCOc1ccc(/C=C\C(=O)O)cc1,3%,30%,61.1%,-2%,41%,81.5% (active),-3%,38%,30.1%,-1%,87% (active),93.9% (active),1%,54%,71% (active),6%,43%,75% (active)
O=c1[nH]c2c([N+](=O)[O-])cc(Cl)cc2nc1/C=C(\O)c1ccc(F)cc1,12%,64%,71.1% (active),-6%,23%,42.8%,3%,54%,73.4% (active),5%,42%,42.2%,2%,41%,43.5%,-3%,65%,87.3% (active)
CC(=Nc1ccc(S(=O)(=O)c2ccc(N=C(C)N3CCCCC3)cc2)cc1)N1CCCCC1,0%,2%,-0.05%,-1%,-1%,4%,-2%,1%,-6.45%,-5%,-2%,-10.5%,-1%,-1%,-2.55%,-2%,-5%,-2.15%
OCC1(O)OCC(O)C(O)C1O (configuration not stated),-3%,72% (active),74.7% (active),-2%,68%,80% (active),0%,60%,72.7% (active),7%,29%,58.8%,1%,69%,72.1% (active),-1%,81% (active),79.5% (active)
Cc1cc(O)c2c(c1)OC1(C)CCC3C(C)(C)CCCC34COC2C14 (configuration not stated),18%,97% (active),89.5% (active),16%,98% (active),87.5% (active),17%,98% (active),90.6% (active),27%,98% (active),88.5% (active),6%,98% (active),85.5% (active),33%,97% (active),88.6% (active)
O=c1onc(-c2ccc(Cl)cc2)c2ccccc12,8%,3%,6.6%,4%,3%,16.4%,7%,5%,-1.2%,5%,6%,82.7% (active),2%,6%,14.4%,-1%,4%,8.15%
CN(Cc1cc(Cl)cc(Cl)c1)CC(C(=O)c1ccccc1)c1ccccc1 (configuration not stated),21%,86% (active),81.7% (active),13%,90% (active),96.5% (active),57%,96% (active),93.3% (active),3%,85% (active),50.3%,14%,94% (active),41.5%,29%,91% (active),97.3% (active)
